The record followed here is PubChem BioAssay (NCI).

About 79,000 compounds went through this panel and 15% of them were active in at least one assay; those are over-represented in the sample as a whole. Unmarked numbers belong to inactive results. Active and inactive are the calls of the source. Rule as the data show it: active = growth inhibition above about 70%; inactive = the rest.

This assay in a line: NCI Yeast Anticancer Drug Screen. Data for the rad50EPP+ strain (AID 151).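 Also: 0% = growth of vehicle-treated control cultures.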 The note with it: S. cerevisiae rad50 mutant strain, active compounds read high. The protocol:
Growth inhibition of yeast strains with defined genetic alterations is measured as a screen for potential anti-cancer activity. Selected strains with alterations in DNA damage repair or cell cycle control were exposed to compounds and growth inhibition was measured relative to vehicle treated controls. The strain used in this assay is rad50EPP+

With `CSc1nc(-c2ccccc2)nc(=[N+]2CCOCC2)s1`, the growth inhibition reads like this: (at 1.2 µM) 27%; (at 3.7 µM) 56%; (at 11.0 µM) 77% (active); (at 33.0 µM) 89% (active); (at 100.0 µM) 93% (active).

`O=C1CC(C(O)(C(F)(F)F)C(F)(F)Cl)CCC1C(O)(C(F)(F)F)C(F)(F)Cl` (stereo not given): the growth inhibition is, setting by setting: (at 1.2 µM) 12%; (at 3.7 µM) 24%; (at 11.0 µM) 38%; (at 33.0 µM) 46%; (at 100.0 µM) 41%.

With `C/C(=N/NC(=S)Nc1ccccc1C)c1ccccn1`, the growth inhibition by setting is: (at 1.2 µM) 3%; (at 3.7 µM) 6%; (at 11.0 µM) 13%; (at 33.0 µM) 14%; (at 100.0 µM) 4%.

Turning to `CCCCCCCCCCCCCCCCCCN(C)C(COC)COP(=O)([O-])OCC[N+](C)(C)C` (stereo not given), the growth inhibition is, setting by setting: (at 1.2 µM) -33%; (at 3.7 µM) 63%; (at 11.0 µM) 97% (active); (at 33.0 µM) 98% (active); (at 100.0 µM) 98% (active).

On to `C=CCNC1=C2C[C@@H](C)C[C@H](OC)[C@H](O)[C@@H](C)/C=C(\C)[C@H](OC(N)=O)[C@@H](OC)/C=C\C=C(/C)C(=O)NC(=CC1=O)C2=O`, for which the growth inhibition runs as follows: (at 1.2 µM) -33%; (at 3.7 µM) -43%; (at 11.0 µM) -46%; (at 33.0 µM) -30%; (at 100.0 µM) -1%.

Turning to `CCOP(=O)(OCC)/C(C#N)=C/c1ccc(-c2ccc(F)cc2F)o1`, the growth inhibition runs as follows: (at 1.2 µM) 0%; (at 3.7 µM) 1%; (at 11.0 µM) 3%; (at 33.0 µM) 0%; (at 100.0 µM) 5%.

Regarding `COc1ccc(N=c2cc(-c3ccccc3)oc3ccccc23)cc1`, the growth inhibition runs as follows: (at 1.2 µM) -1%; (at 3.7 µM) -3%; (at 11.0 µM) -5%; (at 33.0 µM) -2%; (at 100.0 µM) 16%.

Turning to `Cc1ccnc2c(O)cccc12`, the growth inhibition is -1% (at 1.2 µM); 98% (active) (at 3.7 µM); 99% (active) (at 11.0 µM); 99% (active) (at 33.0 µM); 99% (active) (at 100.0 µM).
